Experimental findings from PubChem BioAssay are described below.

The nature of assay [1]: yeast TOR pathway RPL19A-GFP modulators, primary screen, cell-based, S. cerevisiae, multiplex flow cytometry (AID 1862; in the data active = percent of DMSO control GFP below about 86%;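 also: lower values mimic rapamycin by blocking the RPL19A rise seen in DMSO cells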). As to conditions: S. cerevisiae RPL19A-GFP strain, flow cytometry fluorescence, 3 h; at 10 µM; stronger effect = lower value.
Assay [2] can be described thus: modulators of MEP2-GFP levels in yeast, primary screen, S. cerevisiae, multiplex flow cytometry (AID 1867;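 active = GFP response, as percent of the DMSO control, above the screen-wide mean plus 3 SD, about 139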;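 also: median GFP channel fluorescence of barcode-gated MEP2-GFP cells measured by flow cytometry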). As to conditions: S. cerevisiae MEP2-GFP strain, 3 h, at 10 µM, stronger effect = higher value, 100% means same as DMSO wells.
A short description of assay [3]: modulators of CIT2-GFP expression in yeast, primary screen, S. cerevisiae, GFP fusion, multiplex flow cytometry (AID 1870;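 active = percent response above a set limit, the screen-wide mean plus 3 SD, cut at about 130% in these data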;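 also: barcoded CIT2-GFP strain pooled with four other GFP strains with rapamycin as positive control; median GFP fluorescence per well over plate mean of DMSO wells so 100% = DMSO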). As to conditions: 3 h, at 10 µM, stronger effect = higher value. (In general: Flow cytometry measures light scatter and fluorescence of single cells or particles in a stream.)
Assay [4] in a line: modulators of LAP4-GFP expression in yeast, primary screen, S. cerevisiae, multiplex flow cytometry (AID 1873;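 active = GFP signal, as percent of the solvent control, above the screen mean plus 3 SD, about 149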). As to conditions: 3 h, at 10 µM, stronger effect = higher value.
The nature of assay [5]: modulators of AGP1-GFP expression in yeast TOR pathway, primary screen, cell-based, multiplex flow cytometry, S. cerevisiae (AID 1887;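 active = GFP signal above the screen-wide mean plus 3 SD, that is over about 124.5% of the solvent control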;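 also: AGP1-GFP fusion strain of S. cerevisiae within a five-strain barcoded multiplex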). The following applies: 3 h, at 10 µM, stronger effect = higher value.
The nature of assay [6]: inhibitors of CD8+ T cell-vesicle binding, pilot screen, LFA-1/ICAM-1 modulator project, MLPCN validation set, flow cytometry (AID 2523;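 active = response below a set limit, under 55% cells CD8-positive and vesicle-bound, and CD8 cells' 90th-percentile brightness under 279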;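 as to vesicle binding response: mean PE anti-B7-1 fluorescence of CD8+ cells relative to row control; 100% = QL9-loaded vesicles with DMSO vehicle in the same plate row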). As to conditions: 2C mouse CD8+ T cells, at 7 µM, stronger effect = lower value; double positive events: measured here: CD8+/vesicle+ event percentage.
Assay [7] deals with Integrin beta-1 (Homo sapiens) + Integrin alpha-4 (Homo sapiens) (UniProt P13612+P05556). The experiment in a line: inhibition of HUTS-21 binding to VLA-4, pilot screen, VLA-4 allosteric modulator project, U937 cells, HUTS-21 mAb, flow cytometry, validation set (AID 2674).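 Also: antibody binding induced by the VLA-4 ligand LDV present at three times its Kd; 0% = LDV ligand with antibody and no compound and 100% = antibody without LDV.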 The following applies: HUTS-21 LIBS mAb binding, at 6.7 µM, stronger effect = higher value, binding induced by LDV ligand.

The nature of assay [8]: superoxide lowering in aged yeast cells, pilot screen, validation compound set (AID 2706;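 active = superoxide response below 65% of plate, a cut near 3 SD across the whole screen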;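 also: yeast exposed to compound for one week at 30 degrees C before staining; 100% = mean of all compound wells on the same plate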). The following applies: S. cerevisiae aging, superoxide DHE fluorescence; at 10 µM; stronger effect = lower value.
For assay [9], the target named is Beta-adrenergic receptor kinase 1 (Homo sapiens) (UniProt P25098). The experiment in a line: GRK2 binders displacing RNA aptamer, biochemical, validation, human GRK2, bead flow cytometry (AID 488806;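 active = aptamer binding inhibition above 30%, about 3 SD of noise from non-fluorescent compounds; inactive = inhibition at or below 30%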). The following applies: bead-bound GRK2, FAM-aptamer displacement, at 10 µM, stronger effect = higher value.
Assay [10] concerns the target Beta-2 adrenergic receptor (Homo sapiens) (UniProt P07550). The experiment in a line: beta2AR agonists driving receptor internalization, pilot screen, cell-based, FAP fluorogen, flow cytometry, validation set (AID 504459;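 active = percent response above 42, roughly 3 SD of non-fluorescent test compounds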;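 also: agonist-driven loss of surface beta2AR via internalization measured by FAP dye flow cytometry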). The following applies: Am2.2-beta2AR cells, FAP surface receptor flow cytometry; at 10 µM; stronger effect = higher value.
For assay [11], the target named is AP-2 complex subunit beta (Homo sapiens) (UniProt P63010). As to the kind of experiment: inhibitors of arrestin peptide binding to AP2, pilot screen, biochemical, validation set, GST-AP2 beads, flow cytometry (AID 504541;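 active = inhibition above 54%, about 3 SD of non-fluorescent compounds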;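 also: AP2 carries R879A mutation and is captured from E. coli lysate; bead-bound FITC arrestin peptide fluorescence measuring arrestin peptide binding to AP2; 0% = DMSO wells and 100% = excess unlabeled arrestin peptide control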). As to conditions: FITC arrestin peptide, at 10 µM, stronger effect = higher value, AP2 beta2 appendage fragment, R879A mutant.
Assay [12] can be described thus: yeast V-ATPase proton transport modulators, S. cerevisiae, pHLuorin, HTS validation (AID 504600; in the data active = response above about 15%;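 also: plate controls were DMSO for no effect and reference compound for full effect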). As to conditions: S. cerevisiae pHLuorin cytosolic pH, at 10 µM, stronger effect = higher value.
Assay [13] relates to anti-desmoglein-3 scFv antibody binding to human DSG3. As to the kind of experiment: inhibitors of anti-DSG3 scFv binding to DSG3, pilot screen, biochemical, validation compound set, bead-based, flow cytometry (AID 588368;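 active = binding below the plate cutoff, the plate median minus 3 SD, with a reading above zero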;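 also: signal is the median channel fluorescence of bead-bound GFP antibody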). As to conditions: Protein G beads, DSG3-Fc, scFv-GFP binding, at 10 µM, stronger effect = lower value.
Assay [14] can be described thus: inhibitors of fungal efflux pumps CDR1, CDR2, MDR1, pilot screen, validation compound set, multiplex, phenotypic (AID 588506;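 active = efflux inhibition above 0.42, the validation set average plus 4 SD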;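 also: Nile Red retained in cells so higher fluorescence means more efflux inhibition; 0 = negative control wells and 1 = enniatin B 25 µM full block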). The following applies: S. cerevisiae pump-expressing triplex, Nile Red efflux flow cytometry; at 10 µM; stronger effect = higher value; the pumps come from Candida albicans.
The target of assay [15] is ATP-binding cassette sub-family B member 6 (Homo sapiens) (UniProt Q9NP58). As to the kind of experiment: ABCB6 transporter inhibitors, pilot screen, K562-ABCB6 cells, flow cytometry, validation set (AID 588550;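 active = inhibition above the screen-wide mean plus 3 SD, about 51%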;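 also: 0% = DMSO wells and 100% = benzethonium chloride 70 µM positive control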). The following applies: K562-ABCB6 porphyrin accumulation, 1 h, at 10 µM, stronger effect = higher value.
Assay [16] can be described thus: promoters of myeloid differentiation in arrested cells, primary screen, cell-based, GFP/MAC1 double positive, flow cytometry, validation set (AID 588685;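 active = differentiation response of at least 50%, scaled between solvent and reference control, from cells with both markers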;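 also: compound exposure lasts four days before antibody staining and flow analysis; 0% = DMSO wells and 100% = 5 µM fulvestrant positive control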). As to conditions: ER-HoxA9 marrow cells, stronger effect = higher value, normalized: vehicle 0, fulvestrant 100.

Records with an inconclusive call do not appear. The source made the active and inactive calls.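 The calls were made as follows, unless noted: active = inhibition above 50%, about 3 SD of the validation set; inactive = the rest.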

Beta-adrenergic receptor kinase 1 (Homo sapiens), sequence (P25098 whole entry, looked up): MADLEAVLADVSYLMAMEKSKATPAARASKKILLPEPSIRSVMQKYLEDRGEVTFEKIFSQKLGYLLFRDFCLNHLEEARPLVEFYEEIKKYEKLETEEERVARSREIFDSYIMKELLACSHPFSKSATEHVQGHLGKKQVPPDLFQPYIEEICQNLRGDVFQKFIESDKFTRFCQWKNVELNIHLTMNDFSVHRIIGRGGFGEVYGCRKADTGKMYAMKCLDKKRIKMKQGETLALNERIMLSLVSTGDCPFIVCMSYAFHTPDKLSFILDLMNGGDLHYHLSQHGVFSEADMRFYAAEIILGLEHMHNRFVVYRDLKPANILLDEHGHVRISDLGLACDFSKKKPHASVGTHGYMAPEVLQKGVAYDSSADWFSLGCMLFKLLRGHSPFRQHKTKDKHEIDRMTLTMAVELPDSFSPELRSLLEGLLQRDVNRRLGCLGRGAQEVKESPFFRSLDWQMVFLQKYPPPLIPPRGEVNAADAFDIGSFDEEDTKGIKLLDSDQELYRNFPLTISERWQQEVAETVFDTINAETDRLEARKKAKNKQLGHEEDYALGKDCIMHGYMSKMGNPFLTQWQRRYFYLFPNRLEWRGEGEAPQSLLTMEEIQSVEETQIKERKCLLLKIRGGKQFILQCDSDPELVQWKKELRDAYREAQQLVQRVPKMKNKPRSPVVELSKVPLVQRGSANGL
Integrin beta-1 (Homo sapiens) + Integrin alpha-4 (Homo sapiens), sequence (P05556 whole entry, looked up): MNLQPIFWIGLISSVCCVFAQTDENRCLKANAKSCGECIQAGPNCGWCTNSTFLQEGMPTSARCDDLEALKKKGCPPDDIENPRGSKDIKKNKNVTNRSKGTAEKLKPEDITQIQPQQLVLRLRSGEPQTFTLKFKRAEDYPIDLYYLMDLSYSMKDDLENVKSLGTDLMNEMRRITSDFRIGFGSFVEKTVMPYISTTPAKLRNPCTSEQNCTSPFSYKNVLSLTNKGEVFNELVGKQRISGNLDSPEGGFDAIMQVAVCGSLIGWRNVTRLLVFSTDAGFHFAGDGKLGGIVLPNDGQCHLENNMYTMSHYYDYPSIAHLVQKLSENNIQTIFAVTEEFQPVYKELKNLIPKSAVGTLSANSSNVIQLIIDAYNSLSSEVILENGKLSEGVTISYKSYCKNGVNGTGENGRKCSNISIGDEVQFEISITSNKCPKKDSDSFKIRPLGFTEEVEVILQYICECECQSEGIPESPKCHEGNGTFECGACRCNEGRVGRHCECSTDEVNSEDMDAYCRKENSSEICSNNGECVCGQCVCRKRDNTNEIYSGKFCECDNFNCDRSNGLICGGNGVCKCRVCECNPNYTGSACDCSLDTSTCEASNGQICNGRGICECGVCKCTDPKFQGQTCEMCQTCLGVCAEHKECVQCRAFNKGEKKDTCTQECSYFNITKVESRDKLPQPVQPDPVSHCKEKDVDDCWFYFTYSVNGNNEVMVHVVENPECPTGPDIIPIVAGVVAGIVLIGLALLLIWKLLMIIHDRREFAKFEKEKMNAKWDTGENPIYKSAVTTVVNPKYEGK
Integrin beta-1 (Homo sapiens) + Integrin alpha-4 (Homo sapiens), sequence (P13612 whole entry, looked up): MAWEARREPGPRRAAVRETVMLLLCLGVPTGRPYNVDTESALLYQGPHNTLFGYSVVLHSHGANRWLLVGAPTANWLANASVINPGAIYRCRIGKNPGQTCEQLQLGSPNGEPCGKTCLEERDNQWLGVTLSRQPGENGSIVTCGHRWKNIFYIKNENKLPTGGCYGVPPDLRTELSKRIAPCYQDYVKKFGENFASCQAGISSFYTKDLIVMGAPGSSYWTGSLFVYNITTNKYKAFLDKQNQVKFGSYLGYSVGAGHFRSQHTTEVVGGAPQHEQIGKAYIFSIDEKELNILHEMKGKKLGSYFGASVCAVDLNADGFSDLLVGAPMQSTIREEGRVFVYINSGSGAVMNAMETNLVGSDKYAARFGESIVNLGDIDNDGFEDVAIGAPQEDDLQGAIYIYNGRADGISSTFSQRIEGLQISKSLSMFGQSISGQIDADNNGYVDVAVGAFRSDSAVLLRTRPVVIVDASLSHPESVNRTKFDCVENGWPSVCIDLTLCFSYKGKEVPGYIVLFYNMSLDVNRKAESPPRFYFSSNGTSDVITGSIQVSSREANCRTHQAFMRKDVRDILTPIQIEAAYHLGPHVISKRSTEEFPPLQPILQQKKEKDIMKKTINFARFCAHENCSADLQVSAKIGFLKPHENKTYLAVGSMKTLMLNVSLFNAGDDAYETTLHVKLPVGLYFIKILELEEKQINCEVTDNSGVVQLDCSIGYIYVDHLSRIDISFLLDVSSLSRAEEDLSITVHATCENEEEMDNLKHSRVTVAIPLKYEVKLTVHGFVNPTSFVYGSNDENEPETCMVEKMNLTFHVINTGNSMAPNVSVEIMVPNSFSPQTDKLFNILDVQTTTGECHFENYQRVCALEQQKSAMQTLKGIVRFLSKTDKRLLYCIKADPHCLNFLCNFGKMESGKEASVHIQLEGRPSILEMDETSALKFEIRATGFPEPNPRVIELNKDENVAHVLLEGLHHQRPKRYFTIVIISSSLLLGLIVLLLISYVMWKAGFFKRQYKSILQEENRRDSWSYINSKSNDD
AP-2 complex subunit beta (Homo sapiens), sequence (P63010 whole entry, looked up, the tested form may be a part, one chain of several): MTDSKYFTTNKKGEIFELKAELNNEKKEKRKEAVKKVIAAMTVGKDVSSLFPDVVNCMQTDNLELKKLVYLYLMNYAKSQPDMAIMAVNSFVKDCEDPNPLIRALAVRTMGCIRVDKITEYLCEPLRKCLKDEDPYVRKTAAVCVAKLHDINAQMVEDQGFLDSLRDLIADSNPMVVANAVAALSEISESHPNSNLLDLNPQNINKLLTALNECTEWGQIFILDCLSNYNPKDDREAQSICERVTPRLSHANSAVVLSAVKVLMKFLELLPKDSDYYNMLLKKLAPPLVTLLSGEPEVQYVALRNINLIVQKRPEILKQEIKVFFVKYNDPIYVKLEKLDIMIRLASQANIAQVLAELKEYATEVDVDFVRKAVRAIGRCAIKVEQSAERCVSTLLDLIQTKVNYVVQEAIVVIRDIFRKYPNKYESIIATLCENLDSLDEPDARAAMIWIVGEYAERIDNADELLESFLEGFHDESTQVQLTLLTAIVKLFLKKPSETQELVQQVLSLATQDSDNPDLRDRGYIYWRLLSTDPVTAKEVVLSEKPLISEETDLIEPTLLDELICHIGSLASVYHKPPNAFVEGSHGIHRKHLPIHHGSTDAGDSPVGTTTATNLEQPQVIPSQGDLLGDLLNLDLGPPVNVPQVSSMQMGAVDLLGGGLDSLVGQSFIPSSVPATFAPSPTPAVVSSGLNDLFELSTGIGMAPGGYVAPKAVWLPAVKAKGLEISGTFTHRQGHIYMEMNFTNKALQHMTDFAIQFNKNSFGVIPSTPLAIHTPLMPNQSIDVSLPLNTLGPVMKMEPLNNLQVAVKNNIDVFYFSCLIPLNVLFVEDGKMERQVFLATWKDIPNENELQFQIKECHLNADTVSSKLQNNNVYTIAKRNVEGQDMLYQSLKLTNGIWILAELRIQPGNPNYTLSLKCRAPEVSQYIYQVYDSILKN
Beta-2 adrenergic receptor (Homo sapiens), sequence (P07550 whole entry, looked up): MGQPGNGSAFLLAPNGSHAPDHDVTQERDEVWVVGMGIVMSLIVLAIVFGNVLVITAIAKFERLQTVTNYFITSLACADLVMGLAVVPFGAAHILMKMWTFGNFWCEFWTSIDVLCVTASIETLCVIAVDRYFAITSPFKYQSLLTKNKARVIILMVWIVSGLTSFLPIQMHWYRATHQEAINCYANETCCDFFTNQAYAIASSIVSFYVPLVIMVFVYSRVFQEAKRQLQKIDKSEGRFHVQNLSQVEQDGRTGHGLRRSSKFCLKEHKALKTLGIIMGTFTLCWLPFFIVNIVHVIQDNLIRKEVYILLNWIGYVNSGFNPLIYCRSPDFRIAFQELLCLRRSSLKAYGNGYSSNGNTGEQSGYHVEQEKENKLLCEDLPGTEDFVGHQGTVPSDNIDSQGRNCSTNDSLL
ATP-binding cassette sub-family B member 6 (Homo sapiens), sequence (Q9NP58 whole entry, looked up): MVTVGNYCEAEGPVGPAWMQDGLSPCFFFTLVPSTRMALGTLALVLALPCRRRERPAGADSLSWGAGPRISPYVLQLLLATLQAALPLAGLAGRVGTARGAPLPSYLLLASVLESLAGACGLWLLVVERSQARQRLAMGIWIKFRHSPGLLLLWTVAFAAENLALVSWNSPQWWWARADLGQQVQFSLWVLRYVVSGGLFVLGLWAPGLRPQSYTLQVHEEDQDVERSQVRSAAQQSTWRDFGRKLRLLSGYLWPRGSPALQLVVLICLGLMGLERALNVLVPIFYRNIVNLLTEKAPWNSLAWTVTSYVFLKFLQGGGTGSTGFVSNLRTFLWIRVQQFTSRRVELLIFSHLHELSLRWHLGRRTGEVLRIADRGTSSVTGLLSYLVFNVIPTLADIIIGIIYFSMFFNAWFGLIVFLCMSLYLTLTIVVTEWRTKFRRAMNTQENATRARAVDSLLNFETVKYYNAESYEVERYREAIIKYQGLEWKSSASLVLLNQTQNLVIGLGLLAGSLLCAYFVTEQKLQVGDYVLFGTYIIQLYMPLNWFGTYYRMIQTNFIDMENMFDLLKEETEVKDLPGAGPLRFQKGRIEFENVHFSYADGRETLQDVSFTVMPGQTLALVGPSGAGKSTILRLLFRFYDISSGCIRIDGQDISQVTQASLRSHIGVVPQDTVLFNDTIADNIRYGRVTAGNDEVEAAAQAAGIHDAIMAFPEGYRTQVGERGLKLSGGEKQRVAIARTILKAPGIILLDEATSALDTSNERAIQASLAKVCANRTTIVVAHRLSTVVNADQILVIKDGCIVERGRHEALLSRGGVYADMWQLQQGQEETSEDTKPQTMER

As usually defined, the inhibition is the drop in the measured response relative to a control, in per cent. Consider `COc1ccc(NS(=O)(=O)c2ccc(N)cc2)nn1`, for which the percent of DMSO control GFP in assay [1] is 97.3% (inactive). Moreover, the GFP response vs DMSO is 104% (inactive) in [2] and 120% (inactive) in assay [4]. Besides, the percent response of DMSO control in assay [3] was 92.9% (inactive). For the same compound, in [5], the GFP response, % of DMSO is 102% (inactive). This compound gave a double positive events in assay [6] of 56.9%. Also, in assay [6], the vesicle binding response was 162% (inactive). Moreover, the inhibition in assay [7] was 5.03% (inactive); in [11] it was 4.72% (inactive); in assay [15], 2% (inactive). The superoxide response (% of plate) in [8] was 91.9% (inactive). For the same compound, the aptamer binding inhibition in assay [9] is 6% (inactive). The response in assay [10] was -5.23% (inactive); in assay [12], 3.89% (inactive). Moreover, the binding (% of control) in assay [13] is 102% (inactive). In addition, in [14], the efflux inhibition (fraction of control) was -0.17 (inactive). The differentiation response in [16] was -12% (inactive).
Regarding `NC(=O)C1CCCNC1` (stereo not given), the percent of DMSO control GFP in assay [1] was 106% (inactive). For the same compound, the results for the GFP response vs DMSO in assay [2] and in assay [4] were 98.7% (inactive) and 98% (inactive), respectively. The percent response of DMSO control in [3] is 109% (inactive). Besides, in [5], the GFP response, % of DMSO was 105% (inactive). This compound had a double positive events in [6] of 75.5%. The vesicle binding response in assay [6] was 302% (inactive). Also, the inhibition is 1.59% (inactive) in assay [7], 0.42% (inactive) in [11] and 10% (inactive) in assay [15]. Further, the superoxide response (% of plate) in [8] was 104% (inactive). Also, in assay [9], the aptamer binding inhibition is -2% (inactive). Also, the response in assay [10] was 7.03% (inactive); in assay [12], -3.07% (inactive). Besides, the binding (% of control) in [13] was 103% (inactive). Besides, the efflux inhibition (fraction of control) in assay [14] was 0.11 (inactive). Besides, in assay [16], the differentiation response was 8.59% (inactive).
For the compound `Cc1ccc(C(=O)NCCNC(=O)c2ccccc2)cc1`, in [1], the percent of DMSO control GFP is 92.8% (inactive). The GFP response vs DMSO was 96.6% (inactive) in [2] and 98.3% (inactive) in [4]. Also, the percent response of DMSO control in assay [3] was 88% (inactive). Moreover, the GFP response, % of DMSO in assay [5] is 103% (inactive). In assay [6], this compound returned a double positive events of 69.2%. Besides, in [6], the vesicle binding response was 179% (inactive). The inhibition in assay [7] was 13.4% (inactive); in assay [11] it was -2.62% (inactive); in assay [15], 4% (inactive). Further, the superoxide response (% of plate) in assay [8] was 102% (inactive). Also, the aptamer binding inhibition in assay [9] was 0% (inactive). Moreover, the response in assay [10] was -20.1% (inactive); in assay [12], -1.2% (inactive). Besides, the binding (% of control) in [13] is 103% (inactive). In addition, the efflux inhibition (fraction of control) in assay [14] was -0.04 (inactive). Further, the differentiation response in [16] was -18.8% (inactive).
On to `N/C(=N\OC(=O)c1ccc(Br)o1)c1ccccn1`, for which the percent of DMSO control GFP in assay [1] is 101% (inactive). For the same compound, the GFP response vs DMSO in assay [2] was 102% (inactive); in assay [4] it was 124% (inactive). In addition, in assay [3], the percent response of DMSO control is 95.1% (inactive). Further, the GFP response, % of DMSO in assay [5] was 96.9% (inactive). The double positive events in assay [6] turned out to be 67.8%. For the same compound, the vesicle binding response in assay [6] was 232% (inactive). Also, the inhibition is 17.6% (inactive) in assay [7], 2.47% (inactive) in assay [11] and 6% (inactive) in assay [15]. The superoxide response (% of plate) in assay [8] is 117% (inactive). Further, the aptamer binding inhibition in assay [9] was 3% (inactive). The figures for the response in [10] and in assay [12] were -28.6% (inactive) and 5.72% (inactive), respectively. The binding (% of control) in assay [13] was 98.7% (inactive). The efflux inhibition (fraction of control) in [14] was -0.04 (inactive). Besides, the differentiation response in assay [16] was 5.85% (inactive).
For the compound `O=Cc1ccc(O)c(O)c1`, in [1], the percent of DMSO control GFP is 106% (inactive). The GFP response vs DMSO in [2] was 99.7% (inactive); in assay [4], 98% (inactive). The percent response of DMSO control in [3] was 107% (inactive). For the same compound, the GFP response, % of DMSO in assay [5] was 108% (inactive). Moreover, the double positive events in assay [6] amounted to 65.7%. Besides, the vesicle binding response in [6] is 145% (inactive). In addition, the inhibition in assay [7] is 8.29% (inactive); in assay [11], 6.09% (inactive); in assay [15], 21% (inactive). In addition, in [8], the superoxide response (% of plate) was 99.7% (inactive). Further, the aptamer binding inhibition in assay [9] is 6% (inactive). Also, the response in assay [10] was 0.09% (inactive); in assay [12] it was -5.24% (inactive). Besides, in assay [13], the binding (% of control) was 105% (inactive). For the same compound, the efflux inhibition (fraction of control) in assay [14] is -0.11 (inactive). Further, the differentiation response in assay [16] is -4.57% (inactive).
